JMJD2A Tudor inh: inhibitors of human JMJD2A Tudor domain; AlphaScreen JMJD2A-Tudor / H3K4me3 peptide binding; Potency, µM (titrated, usually from 114 µM), for inactives: top-dose activity change, negative = inhibition, actives largely listed as inhibitors; actives 4.4% (n = 390,000); also: % is scaled to controls: 0 for no effect and ±100 for the full control effect; nearly all actives have a fitted effect of over 50% in size
Target sequence (O75164 whole entry, looked up, the tested form may be a part): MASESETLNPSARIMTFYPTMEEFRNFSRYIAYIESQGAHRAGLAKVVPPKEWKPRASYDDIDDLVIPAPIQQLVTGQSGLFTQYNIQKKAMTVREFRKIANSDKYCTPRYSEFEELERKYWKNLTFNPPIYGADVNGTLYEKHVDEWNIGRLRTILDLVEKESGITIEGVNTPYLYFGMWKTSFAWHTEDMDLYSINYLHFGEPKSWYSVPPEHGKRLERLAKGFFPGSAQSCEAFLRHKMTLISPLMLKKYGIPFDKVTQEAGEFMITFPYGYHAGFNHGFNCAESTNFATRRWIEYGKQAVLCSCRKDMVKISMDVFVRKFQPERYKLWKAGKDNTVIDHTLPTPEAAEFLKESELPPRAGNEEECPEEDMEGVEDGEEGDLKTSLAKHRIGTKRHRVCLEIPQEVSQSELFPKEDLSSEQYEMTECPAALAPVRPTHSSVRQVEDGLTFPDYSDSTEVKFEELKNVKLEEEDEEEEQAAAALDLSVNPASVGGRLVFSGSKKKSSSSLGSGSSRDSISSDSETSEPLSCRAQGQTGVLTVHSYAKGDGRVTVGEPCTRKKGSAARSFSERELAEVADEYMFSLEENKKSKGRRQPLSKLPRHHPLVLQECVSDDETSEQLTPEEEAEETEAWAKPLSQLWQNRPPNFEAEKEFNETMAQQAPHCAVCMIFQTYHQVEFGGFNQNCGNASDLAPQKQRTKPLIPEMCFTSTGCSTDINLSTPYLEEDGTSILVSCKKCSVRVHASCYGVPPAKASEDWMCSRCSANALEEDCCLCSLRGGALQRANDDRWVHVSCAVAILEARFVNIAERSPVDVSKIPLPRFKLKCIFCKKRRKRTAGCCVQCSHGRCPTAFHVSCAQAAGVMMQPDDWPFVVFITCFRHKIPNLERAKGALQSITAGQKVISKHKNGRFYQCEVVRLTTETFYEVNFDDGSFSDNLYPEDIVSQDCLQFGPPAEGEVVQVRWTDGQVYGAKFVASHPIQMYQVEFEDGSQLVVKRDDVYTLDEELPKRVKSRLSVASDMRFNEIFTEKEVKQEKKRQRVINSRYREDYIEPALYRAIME
G9a inh: G9a (human) methyltransferase inhibition; AID 504332; Potency, µM (series often up to 102 µM), for inactives: at the highest dose activity, negative = inhibition, hits mostly inhibitors; actives 8.8% (n = 350,000); Q96KQ7; G9a H3K9 monomethylation, AlphaScreen, 2 h; also: % is scaled to controls: 0 for no effect and ±100 for the full control effect; nearly all actives have a fitted effect of over 75% in size
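Methyltransferase reactions run at room temperature for 2 h (20 nM enzyme, 500 nM biotin-H3K9 peptide, 20 uM SAM) after a 15 min compound preincubation; product detected by AlphaScreen beads and anti-H3K9me1 antibody.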
VDR inhibitor: blocks the human vitamin D receptor. VDR-SRC2-3 peptide fluorescence polarization, 2 h. Potency, µM, for inactives: max response, negative = inhibition, actives largely listed as inhibitors. actives 0.93% (n = 400,000); also: % is scaled to controls: 0 for no effect and ±100 for the full control effect
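Measured by FP: displacement of SRC2-3 coactivator peptide from VDR by library compounds, following a two-hour ambient incubation.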
PLK1 PBD inh: blocks phosphopeptide binding to human PLK1 polo-box domain; Potency, µM, for inactives: max response, negative = inhibition, hits mostly inhibitors; actives 2.8% (n = 360,000); P53350; Plk1 PBD binding of FITC phosphopeptide, fluorescence polarization; also: series mostly up to about 57 µM; % is scaled to controls: 0 for no effect and ±100 for the full control effect; nearly all actives have a fitted effect of over 65% in size
HP1b chromo inh: blocks HP1-beta chromodomain binding to methylated histone tails | AlphaScreen HP1-beta / biotin-H3K9me3 peptide binding | Potency, µM (series often up to 114 µM), for inactives: top-dose activity change, negative = inhibition, most hits filed as inhibitors | P83916 | actives 0.56% (n = 390,000); also: nearly all actives have a fitted effect of over 70% in size
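HP1-beta protein (50 nM final) preincubated 30 min at room temperature with biotinylated H3(1-18)K9me3 peptide (50 nM) in PBS pH 7.4, 0.01% Tween-20, then compound added for 30 min. AlphaScreen streptavidin donor/nickel chelate acceptor beads (10 ug/mL final), 30 min dark, luminescence read.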
BAZ2B block: BAZ2B (human) inhibition; AlphaScreen BAZ2B-H3K14Ac peptide displacement; actives 4.4% (n = 360,000); Potency, µM (doses to about 114 µM), inactives show top-dose activity change, negative = inhibition, most hits filed as inhibitors; also: % is scaled to controls: 0 for no effect and ±100 for the full control effect; nearly all actives have a fitted effect of over 60% in size
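Inhibition is scored as reduced AlphaScreen emission. The BAZ2B/b-H3(5-23)K14Ac complex (50 nM each) in PBS pH 7.4, 0.01% Tween-20 meets compound (up to 110 uM) for 30 min at RT before bead addition.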
* hit, by the source's call; ? = inconclusive; / = no result given; [ ] = another dose, or the depositor's remark. Sampled rows, rich in hits. Any-hit rate of the full collection: about 11%. Calls follow the shape of the dose curve; as a rule, active = well fitted curve in the direction sought with a large enough effect; inconclusive = small, poorly fitted or top-dose-only effect, or another doubt; inactive = no such curve, though single readings can be large; an effect the other way counts as inactive or inconclusive. Potency is read from the fitted curve at half-maximal effect.

SMILES	JMJD2A Tudor inh	G9a inh	VDR inhibitor	PLK1 PBD inh	HP1b chromo inh	BAZ2B block
Cc1cccc(C)c1NC(=S)N(CCN(C)C)C(C)c1cccnc1 (stereo unspecified)	-13.0%	-1.4%[59 µM]	-7.0%	-8.8%	31.5%	-24.0%
CCOC(=O)C1=C(CC)Nc2ccccc2N=C1NC(=O)c1ccc(S(=O)(=O)N(C)C)cc1	?	-23.0%[59 µM]	-13.0%	2.67µM*	?	-2.3%
CC1=CC(=NOC(=O)/C=C/c2ccccc2)C=C(C)C1=O	-27.1%	29.7%[0.501 µM]	?	18.9µM*	-21.2%	12.6µM*
COC(=O)c1ccc(NS(=O)(=O)c2ccc3[nH]c4c(c3c2)CCCC4)cc1	?	?	2.5%	/	-20.5%	70.8µM*
Cc1cccc(-n2c(=O)c3c4c(sc3n3c(=S)[nH]nc23)CCC4)c1	17.8µM*	?	19.8%	-11.4%	27.7%	-30.3%
CC(Cc1nnc(N)s1)c1ccccc1 (stereo unspecified)	-10.7%	31.6µM*	-17.1%	?	-14.9%	10.9%
COc1ccc(O)c(C(=O)c2cnc3nc4ccccc4n3c2)c1	-33.6%	31.6µM*	-3.4%	-4.3%	21.4%	-7.3%
Cc1ccc(-n2c(=O)c3c(cnn3C)n(CC(=O)Nc3ccc(C)cc3C)c2=O)cc1	-12.3%	1.3%[59 µM]	-1.2%	/	16.9%	-1.7%
O=C(CCc1ccccc1)NNC(=O)c1ccccc1C(=O)O	-7.9%	10µM*	-20.2%	7.5%	37.3%	0.5%
Cc1cccc(CNC(=O)c2sc(=O)n(Cc3ccc(S(C)(=O)=O)cc3)c2C)c1	/	/	/	-9.1%	/	/
CCN1CCCC(OC(=O)c2cc(-c3ccc(C)cc3)nc3ccccc23)C1 (stereo unspecified)	17.8µM*	?	-5.8%	-14.0%	12.8%	/
O=C(Nc1ccccc1F)C(Cc1ccccc1)n1cccc1 (stereo unspecified)	-21.1%	1.1%[59 µM]	-2.3%	/	13.6%	-35.0%
CN1CCN(C(=O)c2ccc(C(C)(C)C)cc2)CC1	-19.2%	15.8%[59 µM]	-26.1%	-4.5%	51.2%	79.4µM*
CCn1c(=O)c2cc(C(=O)NCCc3cc(OC)ccc3OC)sc2c2ccccc21	-23.9%	?	-5.0%	/	4.6%	-26.5%
CCN1/C(=C2\OC(=S)N(C)C2=O)C=Cc2ccccc21	-11.7%	3.4%	-8.0%	41.5%	15.2%	/
CC1(C)CC(=O)C2=C(C1)Nc1ccccc1N(C(=O)C1CC1)C2c1ccco1 (stereo unspecified)	?	12.4%[12.7 µM]	-22.7%	9.47µM*	-7.4%	-14.6%
O=C(Nc1cccnc1)C(Cc1ccccc1)n1cccc1 (stereo unspecified)	-17.7%	50.1µM*	-19.4%	-15.8%	0.8%	?
COc1ccc(-n2ncc(C(C)NS(=O)(=O)c3cccs3)c2C)cc1 (stereo unspecified)	-5.5%	/	5.7%	2.2%	18.7%	-5.7%
O=C(COc1ccccc1Cc1ccccc1)NCCCN1CCOCC1	-5.9%	14.3%[12.7 µM]	17.1%	-11.0%	23.0%	8.3%
O=C1N(Cc2ccccc2)c2ccc(Br)cc2[C@]12C[C@H](O)CO2	/	/	/	1.5%	/	/
CC(C)CN1CCCC2(CCN(C(=O)c3cccc(F)c3)CC2)C1	/	-18.7%[12.7 µM]	-7.2%	/	/	/
COc1ccc(CCNC2CC(=O)N(CCc3ccccc3)C2=O)cc1OC (stereo unspecified)	5.1%	?	15.4%	0.9%	44.3%	4.4%
COC(=O)c1ccc(N2C(=O)Cc3cc(OC)c(OC)cc3C2c2ccc(F)cc2)cc1 (stereo unspecified)	-34.0%	?	2.5%	/	-11.5%	-26.8%
CC(=O)N1CCCc2cc(S(=O)(=O)Nc3ccc4c(c3)OCO4)ccc21	-21.5%	50.1µM*	-0.2%	-7.8%	10.5%	-3.8%
COC(=O)c1c(C)[nH]c(C=O)c1-c1ccccc1	-12.7%	10.0%	-1.7%	-0.3%	1.7%	0.2%
SMILES	JMJD2A Tudor inh	G9a inh	VDR inhibitor	PLK1 PBD inh	HP1b chromo inh	BAZ2B block
O=C(O)c1cc(N/N=C/c2ccc3c(c2)OCCO3)ccc1Cl	-12.3%	?	3.4%	-13.7%	18.8%	-35.8%
COc1cc(/C=N/N=C2/C(=O)Nc3ccccc32)cc(OC)c1O	?	2.82µM*	-12.2%	-13.2%	-55.4%	50.1µM*
COc1cc(/C=C(\C(=O)O)c2ccc(S(=O)(=O)N3CCCC3)s2)cc(OC)c1	-16.2%	50.1µM*	-18.1%	-5.6%	11.0%	-38.9%
C[C@@H]1CN([C@H](C)CO)C(=O)c2cc(Br)cnc2O[C@@H]1CN(C)C(=O)c1cccc(F)c1	/	/	/	-3.4%	/	/
Nc1cc([N+](=O)[O-])cc2oc(-c3ccccc3)cc12	12.6µM*	25.0%[0.501 µM]	-12.3%	-25.0%	?	10µM*
C=CCNCCOCCSc1ccc(Cl)cc1	3.16µM*	7.94µM*	-8.0%	0.5%	?	?
COc1ccc(CN(Cc2ccccc2)C(C)=O)cc1COc1ccc(NC(C)=O)cc1	-17.7%	/	-9.4%	/	35.7%	/
CCCCN(C(=O)c1cc2c(s1)CCC2)c1c(N)n(CCC)c(=O)[nH]c1=O	?	44.7µM*	-0.6%	-19.1%	?	?
N#Cc1ccccc1OC1=NS(=O)(=O)c2ccccc21	-18.4%	/	/	/	/	/
Cc1ccc(N2C(=O)CCC2=O)c(C)c1	-7.2%	/	-10.0%	-3.9%	16.7%	/
CCN(CC)S(=O)(=O)c1ccc2[nH]c(=O)cc(C(=O)Nc3cccc(C(C)=O)c3)c2c1	-12.9%	6.8%	13.7%	8.1%	40.6%	-0.5%
Cc1ccc(C)c(NC(=O)CSc2nccn2-c2cccc(C)c2C)c1	?	17.8µM*	-6.7%	/	?	10µM*
CN(C)S(=O)(=O)c1cccc2c1C(=O)c1ccccc1C2=O	-5.4%	?	13.4%	-1.1%	29.7%	-36.8%
N#C/C(=N\Nc1ccc([N+](=O)[O-])cc1)C(N)=S	28.2µM*	/	?	-23.7%	35.5µM*	14.1µM*
CCSc1nnc(NC(=O)CSc2nnc(CNC(=O)c3ccc(OC)cc3)o2)s1	-1.1%	-17.1%[59 µM]	19.7%	-13.2%	31.2%	6.8%
Cc1cc(=O)[nH]c(N=N/C(=N/Nc2ccccc2C)c2ccccc2)n1	?	28.2µM*	21.7%	-17.1%	?	?
Cc1cc(N2C(=O)C(O)=C(C(=O)c3ccco3)C2c2cccnc2)no1 (stereo unspecified)	/	24.7%[59 µM]	/	/	/	-5.2%
O=C1NN(c2ccccc2)C(=O)/C1=C/c1ccc(-c2ccc(Cl)c(C(=O)O)c2)o1	56.2µM*	17.8µM*	?	?	?	50.1µM*
Cc1ccc(S(=O)(=O)NNC(=O)C(=O)NNS(=O)(=O)c2ccc(C)cc2)cc1	35.5µM*	18.6%	-9.5%	-3.8%	33.4%	-37.6%

Source: PubChem BioAssay (National Center for Advancing Translational Sciences (NCATS))
